Source: PubChem (National Center for Advancing Translational Sciences (NCATS))
MARV entry inh – qHTS for inhibitors of binding or entry into cells for Marburg Virus; Marburg virus pseudotyped entry inhibition, cell reporter; Potency, µM (highest dose often 37.8 µM), hits mostly inhibitors; 1.8% of 300,000 active; AID 540276, 2011; calls by dose curve; tested in HEK293 cells
Lassa entry inh – qHTS for Inhibitors of binding or entry into cells for Lassa Virus; Lassa virus pseudotype entry inhibition, cell reporter; Potency, µM (top dose mostly 37.9 µM), most hits filed as inhibitors; 1.2% of 300,000 active; calls by dose curve; tested in HEK293 cells; note: nearly all actives have a fitted effect of over 50% in size
HCV inh – qHTS Assay for Inhibitors of Hepatitis C Virus (HCV). Huh7.5.1 HCVcc-Cre infection, luciferase reporter, 44 h. Potency, µM (series often up to 41.8 µM), actives largely listed as inhibitors. 3.4% of 340,000 active; active = well fitted inhibition curve with a large enough effect; inconclusive = small, poorly fitted or top-dose-only effect, or another doubt; inactive = no such curve, though single readings can be large or run the other way
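Seed cells (1,000/well) for 4 h; treat with compound and infect with HCVcc-Cre, moi about 0.5. Incubate 44 h, then detect luciferase activity.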
FMDV inh – High Throughput Screening for Foot and Mouth Disease Virus Antivirals; Potency, µM (doses to about 57.9 µM), most hits filed as inhibitors; FMDV antiviral cell-based qHTS; AID 1159524, 2015; 1.2% of 410,000 active; calls by dose curve; tested in HEK293T cells; note: read-out not given here; nearly all actives have a fitted effect of over 45% in size
HCMV inh – qHTS Assay for inhibitors of the human cytomegalovirus (HCMV); activity change, negative = inhibition, % at 57.5 µM; 4.5% of 410,000 active; HFF cells, HCMV-luciferase reporter, 72 h; stronger effect = lower value; in the data active = activity change below about -60%; inconclusive = no clear call, values can overlap the other calls; inactive = above about -39%
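Compounds were evaluated in HFFs infected with an HCMV luciferase reporter virus (MOI 1 PFU/cell). Luciferase in lysates collected 72 h post infection served as the replication measure.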
SARS PLP yeast – qHTS of Yeast-based Assay for SARS-CoV PLP; S. cerevisiae expressing SARS-CoV PLpro, growth rescue; Potency, µM (series often up to 32.9 µM), actives largely listed as activators; 0.19% of 330,000 active; calls by dose curve; note: nearly all actives have a fitted effect of over 55% in size
Numbers stand for hits; [ ] = dose if it differs, or a comment. This is a sample that favours compounds with a hit; in the whole collection about 8% have one here.

`Fc1ccc(-c2ncn(C3CCNCC3)c2-c2ccnc(Oc3ccc4c(c3)OCO4)n2)cc1` gave Lassa entry inh 12.5µM.
Screening C=CCNC(=O)/C(C#N)=C/c1c(C)nn(-c2ccccc2)c1Cl returned MARV entry inh 7.94µM, Lassa entry inh inactive, HCV inh inconclusive, FMDV inh inactive, HCMV inh inactive and SARS PLP yeast inactive.
Screening Cc1onc(-c2ccccc2)c1C(=O)O/N=C(\N)c1ccc([N+](=O)[O-])o1 returned HCV inh 11µM, FMDV inh inconclusive, HCMV inh inactive and SARS PLP yeast inactive.
CCCOCc1cc(CN2CCN(c3cccc(Cl)c3)CC2)c(O)c2ncccc12 was read as MARV entry inh inconclusive, Lassa entry inh inconclusive, FMDV inh inactive and HCMV inh -97.
Screening CCc1nc2ccc(C(=O)NCCOc3ccc(OC)cc3)cn2c1N(CC)CCOC returned FMDV inh inactive and HCMV inh inactive.
For CCC(=C(c1ccc(OC)cc1)c1ccc(OC)cc1)c1cn(CC(O)CN2CCN(C)CC2)c2ccccc12 (stereo not drawn) the results were MARV entry inh inconclusive, Lassa entry inh inactive, HCV inh 11µM, FMDV inh inactive, HCMV inh inactive and SARS PLP yeast inactive.
COc1ccc(-n2c(=O)c3c(c4cc(OC)ccc4n3C)n(CCC(C)C)c2=O)cc1 was read as Lassa entry inh inactive, FMDV inh inactive and HCMV inh inactive.
For Cn1cnc([N+](=O)[O-])c1Oc1ccc2ccccc2c1 the results were MARV entry inh inconclusive, Lassa entry inh inconclusive, HCV inh inconclusive, FMDV inh 17.8µM, HCMV inh inactive and SARS PLP yeast inactive.
For C=C(C)COc1ccc(-c2[nH]ncc2-c2ccccc2OC)c(O)c1 the results were MARV entry inh 7.94µM, Lassa entry inh inconclusive, HCV inh inconclusive, FMDV inh inactive, HCMV inh inactive and SARS PLP yeast inactive.
`O=[N+]([O-])c1ccc2c(c1)C(=NO)c1cc(Cl)c(Cl)cc1-2` gave MARV entry inh inconclusive, Lassa entry inh inactive, HCV inh 11µM, FMDV inh inactive and HCMV inh inconclusive.
`Cc1ccc(CNC(=O)c2ccc(CSCc3cccc(C)c3)o2)cc1` gave Lassa entry inh inactive, FMDV inh inactive and HCMV inh inactive.
Screening Cc1nc(SCC(=O)N2CC(=O)Nc3ccccc32)nc(C)c1C returned MARV entry inh inactive, Lassa entry inh inactive, HCV inh inactive, FMDV inh inactive, HCMV inh inactive and SARS PLP yeast inactive.
For COc1cc2c(c(OC)c1OC)-c1ccc(SC)c(=O)cc1C(NC(=O)C(F)(F)F)CC2 (stereo not drawn) the results were MARV entry inh inconclusive, Lassa entry inh inconclusive, HCV inh inactive, FMDV inh inconclusive and HCMV inh -81.
C=C(C)C(=O)Nc1ccc2c(c1)OCCOCCOCCO2 was read as MARV entry inh 11µM, Lassa entry inh inactive, HCV inh inactive, FMDV inh inactive, HCMV inh inactive and SARS PLP yeast inactive.
`Cc1cccc(N2C(=O)/C(=C/N3CCN(C(=O)c4ccco4)CC3)C(=O)NC2=S)c1` gave MARV entry inh inactive, Lassa entry inh inactive, HCV inh inactive, FMDV inh inactive, HCMV inh inactive and SARS PLP yeast inactive.
Screening COc1ccc(OC)c(NC(=O)c2cc3c(=O)oc4ccccc4c3s2)c1 returned MARV entry inh inactive, Lassa entry inh inactive, FMDV inh inactive and HCMV inh inactive.
Screening COc1ccccc1-n1c(N)c(C(=O)NC[C@H]2CCCO2)c2nc3ccccc3nc21 returned MARV entry inh inactive.
`Cc1ccc(CSc2ncnc3ccccc23)cc1` gave MARV entry inh inactive, Lassa entry inh inactive, HCV inh inactive, FMDV inh inactive, HCMV inh inactive and SARS PLP yeast inactive.
For CC(=O)Nc1ccc(NC(=O)C2Cc3c(-c4ccco4)ccnc3O2)cc1 (stereo not drawn) the results were FMDV inh inactive and HCMV inh inactive.
Screening COc1ccc(Cl)cc1NC(=O)c1cc2c(s1)-c1ccccc1OC2 returned MARV entry inh inactive, FMDV inh inactive and HCMV inh inactive.
Screening Cc1cccc(NC(=S)NNC(=O)c2ccc(O)cc2O)c1C returned MARV entry inh inconclusive, Lassa entry inh inactive, HCV inh inactive, FMDV inh inactive, HCMV inh -98 and SARS PLP yeast inactive.
CCC1CN(CCNC(=O)c2ccc(C#CC(C)(C)O)cc2)Cc2cc(OC)ccc2O1 (stereo not drawn) was read as FMDV inh inactive.
Screening Cc1ccc(-c2nc3n(n2)Cc2ccccc2-3)cc1 returned MARV entry inh inconclusive, Lassa entry inh inconclusive, HCV inh inactive, FMDV inh inactive, HCMV inh inactive and SARS PLP yeast inactive.
Screening Cc1cc(C)cc(N2C(=O)CSC23C(=O)N(CC(=O)Nc2ccc(F)cc2F)c2ccccc23)c1 (stereo not drawn) returned Lassa entry inh inactive, FMDV inh inactive and HCMV inh inactive.
Screening COc1ccc(S(=O)(=O)N2c3ccc(F)cc3CCC2C)cc1 (stereo not drawn) returned HCV inh inactive, FMDV inh inactive and HCMV inh -78.1.
Screening Cc1nc(C)c(-c2ccc(SCc3ccc(Cl)cc3)nn2)s1 returned HCV inh inconclusive, FMDV inh inactive, HCMV inh inactive and SARS PLP yeast inactive.
Screening CCc1ccc(NC(=O)C(CC)n2c(=O)c(C(F)(F)F)nc3ccccc32)cc1 (stereo not drawn) returned Lassa entry inh inactive, FMDV inh inactive and HCMV inh inactive.
For COc1ccc(-c2ccc3[nH]c4c(c3c2)CCN2C(=O)[C@@H]([C@H](C)O)[C@@H](N(C)C(=O)Nc3ccc(F)cc3)C[C@@H]42)cc1 the results were FMDV inh inconclusive and HCMV inh -99.8.
Screening COc1ccc(NC(=O)c2cccs2)cn1 returned MARV entry inh inactive, Lassa entry inh inconclusive, HCV inh inactive, FMDV inh inactive, HCMV inh inactive and SARS PLP yeast inactive.
For COc1ccccc1NC(=O)c1cc2c(C)nn(-c3ccccc3)c2s1 the results were MARV entry inh inconclusive, Lassa entry inh inactive, FMDV inh inactive and HCMV inh inactive.
Screening CCNc1ccc(C(=O)OCC(=O)NC(C)c2ccccc2)cc1[N+](=O)[O-] (stereo not drawn) returned MARV entry inh inactive, Lassa entry inh inactive, HCV inh inconclusive, FMDV inh inactive, HCMV inh -66 and SARS PLP yeast inactive.
Screening CCOC(=O)c1c(C)sc(-c2c(-c3ccc4c(c3)OCCO4)[nH]c3c2c(=O)[nH]c(=O)n3C)c1O returned MARV entry inh inactive, Lassa entry inh inconclusive, FMDV inh inactive and HCMV inh inactive.
For COc1cc(OC)c2c(-c3cccc(-c4ccc(N(C)C)cc4)c3)cc(=O)oc2c1 the results were HCV inh inconclusive, FMDV inh inactive, HCMV inh -73 and SARS PLP yeast inactive.
Screening COc1ccc(Cn2ccc3nc(C)c(C(=O)N4CCN(c5ccccc5OC)CC4)cc3c2=O)cc1 returned Lassa entry inh inactive, FMDV inh inconclusive and HCMV inh inactive.
